Several values for one entry are separate records, joined by “and”; a condition that tells them apart may be missing. Equal values may be shown once. Records with an inconclusive call do not appear. Where a call stands in place of a potency, no number is given. Values without a mark were called inactive. Activity calls are given as the source filed them. Calls follow the shape of the dose curve; as a rule, active = well fitted curve in the direction sought with a large enough effect; inconclusive = small, poorly fitted or top-dose-only effect, or another doubt; inactive = no such curve, though single readings can be large; an effect the other way counts as inactive or inconclusive. Numbered stars: 1 amine (or outer) side, 2 acyl side, 3 side chain; on linkers, the order of the positions; unused ones are H or OH. Bridge positions count the residues as written; N and C are the ends. Peptide text beside a SMILES is read from it. X4 = O=C(CCC[*:2])[*:1]
Legend:
[1] = target: Cellular tumor antigen p53 (Homo sapiens) (UniProt P04637); assay: Primary qHTS for small molecule compounds that upregulate eGFP-tagged delta133p53alpha (in N-terminal) cells. (AID 2060322); conditions: NCI-H358 eGFP-delta133p53alpha fluorescence, 24 h; activation: stronger effect = higher value; also: nearly all actives have a fitted effect of over 75% in size; also: potency is read from the fitted curve at half-maximal effect;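 as to activation: cells pre-induced with doxycycline then dosed without doxycycline; series mostly up to about 56 µM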
Chain of Cellular tumor antigen p53 (Homo sapiens) (P04637 whole entry, looked up): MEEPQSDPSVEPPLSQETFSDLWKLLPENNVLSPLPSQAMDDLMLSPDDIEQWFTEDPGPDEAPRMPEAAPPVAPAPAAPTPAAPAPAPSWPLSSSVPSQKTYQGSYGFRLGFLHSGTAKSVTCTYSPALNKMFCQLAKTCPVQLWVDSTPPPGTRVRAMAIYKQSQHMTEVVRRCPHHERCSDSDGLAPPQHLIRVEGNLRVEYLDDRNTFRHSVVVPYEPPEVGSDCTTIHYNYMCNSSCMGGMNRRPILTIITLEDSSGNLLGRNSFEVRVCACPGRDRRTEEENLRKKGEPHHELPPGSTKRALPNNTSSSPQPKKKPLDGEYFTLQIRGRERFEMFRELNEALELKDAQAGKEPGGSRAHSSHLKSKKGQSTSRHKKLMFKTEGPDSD
Summary of the method: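 NCI-H358 cells pre-induced 24 h with 10 ng/ml doxycycline for eGFP-delta133p53alpha, plated dox-free and exposed 24 h at 37C to titrated compounds. Fixed, Hoechst-stained; gated GFP peak intensity by laser scanning cytometry, normalized to DMSO (0%) and 57.5 uM 5-azacytidine (100%).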

[2] = target: Aldehyde dehydrogenase, mitochondrial (Homo sapiens) (UniProt P05091); assay: qHTS for Inhibitors of the Aldehyde Dehydrogenase Family (ALDH2) Primary screen (AID 2061308); also: nearly all actives have a fitted effect of over 55% in size
[3] = target: Retinaldehyde dehydrogenase 3 (Homo sapiens) (UniProt P47895); assay: qHTS for Inhibitors of the Aldehyde Dehydrogenase Family (ALDH1A3) Primary screen (AID 2061315); also: potency is read from the fitted curve at half-maximal effect

CNc1nc(Nc2cn(C(C)(C)C#N)nc2C)ncc1C(F)(F)F
activation [1]: -23.2% | Potency [2]: inactive | Potency [3]: inactive

C=C(C=O)[C@]1(O)C[C@@]2(C)C(=CC1=O)C=C[C@H](OC(=O)/C=C/C=C/[C@H](C)CC)[C@@H]2C
Potency [1]: 4.65 µM (active) | Potency [2]: inactive | Potency [3]: inactive

CCCCCOc1ccc(C2SC(=O)NC2=O)cc1OCC (stereo not given)
activation [1]: 2.33% | Potency [2]: inactive | Potency [3]: inactive

Cc1ccc(S(=O)(=O)n2ccc(-c3c(-c4ccc(Cl)cc4)noc3C)n2)cc1
activation [1]: -18.8% | Potency [2]: inactive | Potency [3]: inactive

C=CC1C(OC2OC(CO)C(O)C(O)C2O)OC=C(C(=O)OC)C1CC(=O)OCC1C(C)C(O)CC1C(CO)COC(=O)CC1C(C(=O)O)=COC(OC2OC(CO)C(O)C(O)C2O)/C1=C\C (stereo not given)
activation [1]: -16% | Potency [2]: inactive | Potency [3]: inactive

COc1cc2oc(-c3ccc(O)cc3O)cc2c(OC)c1CC=C(C)C
activation [1]: 9.82% | Potency [2]: inactive | Potency [3]: inactive

CC[C@H]1OC(=O)[C@H](C)C(=O)[C@H](C)[C@@H](OC2O[C@H](C)C[C@H](N(C)C)[C@H]2O)[C@@H](C)C[C@@H](C)C(=O)/C=C/[C@]1(C)O (stereo not given in full)
activation [1]: -4.58% | Potency [2]: inactive | Potency [3]: inactive

Cc1nc2c(C(F)(F)F)cccc2nc1-c1ccc(-c2cccc(S(C)(=O)=O)c2)cc1
activation [1]: -2.68% | Potency [2]: inactive | Potency [3]: inactive

NC(=O)c1cnc(NCCc2ccc(O)c(Cl)c2)nc1NCc1ccccc1
Potency [1]: 9.53 µM (active) | Potency [2]: inactive | Potency [3]: inactive

CC(C)(O)CC(CO)NC(=O)CC(O)CC(=O)Cc1ccccc1 (stereo not given)
activation [1]: 22.1% | Potency [2]: inactive | Potency [3]: inactive

Cc1onc(C(=O)N2CCN(C(c3ccc(Cl)cc3)c3ccc(Cl)cc3)CC2)c1[N+](=O)[O-]
activation [1]: 10.7% | Potency [2]: inactive | Potency [3]: inactive

O=C(O)c1ccc(NC(=O)[C@H](CC2CCCC2)n2cnc(C(F)(F)F)c2)nc1
activation [1]: -23.2% | Potency [2]: inactive | Potency [3]: inactive

OC[C@@]1(O)CO[C@H](OC[C@H]2O[C@@H](OCCc3ccccc3)[C@H](O)[C@@H](O)[C@@H]2O)[C@@H]1O
activation [1]: -10.7% | Potency [2]: inactive | Potency [3]: inactive

C/C=C(\C)C(=O)O[C@H]1C[C@](C)(O)[C@H]2CC=C(C)[C@H]2[C@@H]2OC(=O)[C@H](C)[C@H]21
activation [1]: -15.2% | Potency [2]: inactive | Potency [3]: inactive

COc1ccc(C(=O)O[C@H]2CC(C)=CC[C@@]3(C)[C@@H](OC(C)=O)C[C@@](O)(C(C)C)[C@H]23)cc1
activation [1]: 1.79% | Potency [2]: inactive | Potency [3]: inactive

CCN(CC)CCCCCCNc1cc(OC)cc2c(C)ccnc12
activation [1]: -2.86% | Potency [2]: inactive | Potency [3]: 2.51 µM (active)

C=CCc1ccc(O[C@@H]2O[C@H](CO[C@@H]3O[C@@H](C)[C@H](O)[C@@H](O)[C@H]3O)[C@@H](O)[C@H](O)[C@H]2O)cc1
activation [1]: 3.57% | Potency [2]: inactive | Potency [3]: inactive

CC1=CC(=O)C2C(C)(C)CC(O)CC2(C)C1CO (stereo not given)
activation [1]: -17.6% | Potency [2]: inactive | Potency [3]: inactive

CC1(C(=O)O)CCCC2(C)C3CCC4CC3(CCC12)CC4=O (stereo not given)
activation [1]: 16.1% | Potency [2]: inactive | Potency [3]: inactive

COC(=O)c1ccc(OC)cc1O[C@@H]1O[C@H](CO[C@@H]2OC[C@@H](O)[C@H](O)[C@H]2O)[C@@H](O)[C@H](O)[C@H]1O
activation [1]: -22.3% | Potency [2]: inactive | Potency [3]: inactive

CC(=O)C1=C(C)N(c2cccc(C(F)(F)F)c2)C(=O)N[C@H]1c1ccc(C#N)nc1
activation [1]: -3.67% | Potency [2]: inactive | Potency [3]: inactive

CC1CCC2(C)C(CC(O)C(O)C23CO3)C1(C)CCC1=CC(=O)OC1O (stereo not given)
activation [1]: -12.2% | Potency [2]: inactive | Potency [3]: inactive

CC1CCC2(C(=O)OC3OC(CO)C(O)C(O)C3O)CCC3(C)C(=CCC4C5(C)CCC(O)C(C)(CO)C5CCC43C)C2C1(C)O (stereo not given)
activation [1]: -6.87% | Potency [2]: inactive | Potency [3]: inactive

C=C1CC2C3(C)C(O)CC(=O)C(C)(C)C3C(O)C(OC(C)=O)C2(C)C2C(=O)OC(C)(C(=O)OC)C(=O)C12C (stereo not given)
activation [1]: 27.5% | Potency [2]: inactive | Potency [3]: inactive

C/C(=N\O)c1ccc(OCC(=O)N2CCCCC2)cc1
activation [1]: 3.35% | Potency [2]: inactive | Potency [3]: inactive

C[C@@H]1CC[C@]2(C(=O)O)CC[C@]3(C)C(=CCC4[C@@]5(C)C[C@@H](O)[C@@H](O)C(C)(C)C5CC[C@]43C)C2[C@]1(C)O (stereo not given in full)
activation [1]: -5.36% | Potency [2]: inactive | Potency [3]: inactive

C[C@@H]1[C@H]2[C@H](O[C@@H]3O[C@H](CO)[C@@H](O)[C@H](O)[C@H]3O)OC=C(C(=O)O)[C@H]2C[C@@H]1OC(=O)/C=C/c1ccc(O)cc1
activation [1]: 18.8% | Potency [2]: inactive | Potency [3]: inactive

C=CC(C)(O)CC[C@H]1C(=C)CCC2[C@](C)(C(=O)O)CCC[C@@]21C (stereo not given in full)
activation [1]: 24.1% | Potency [2]: inactive | Potency [3]: inactive

NC1Nc2ccccc2C1(N)CC1NC(=O)C(Cc2ccccc2)NC(=O)C(Cc2ccccc2)NC1=O (stereo not given)
activation [1]: -3.05% | Potency [2]: inactive | Potency [3]: inactive

COc1ccc(C(O)C(C)OC2OC(CO)C(O)C(O)C2O)cc1 (stereo not given)
activation [1]: -7.63% | Potency [2]: inactive | Potency [3]: inactive

C/C=C/c1cc(OC)c2c(c1)[C@@H](C)[C@@H](c1ccc(O)c(OC)c1)O2
activation [1]: -16% | Potency [2]: inactive | Potency [3]: inactive

CC1(C(=O)O)CCCC2(C)C3CC4C5CC3(CCC12)CC45C (stereo not given)
activation [1]: 17.9% | Potency [2]: inactive | Potency [3]: inactive

CC(C)(C)c1cc(CN2CCN(CC(O)c3ccc(Cl)cc3)CC2)cc(C(C)(C)C)c1O (stereo not given)
activation [1]: -0.477% | Potency [2]: inactive | Potency [3]: inactive

Nc1nc(Nc2ccc3c(c2)CCC(N2CCCC2)CC3)nn1-c1cc2c(nn1)-c1ccccc1CCC2 (stereo not given)
Potency [1]: 26.9 µM (active) | Potency [2]: inactive | Potency [3]: inactive

CC1=C(CO)CC(C(C)C2CCC3C4CC=C5CC(OC6OC(COC7OC(CO)C(O)C(O)C7O)C(O)C(O)C6O)CC(O)C5(C)C4CCC23C)OC1=O (stereo not given)
activation [1]: 3.05% | Potency [2]: inactive | Potency [3]: inactive

CC/C=C/C=C/C1(C)OC(CC(CO)OC)=CC1=O (stereo not given)
activation [1]: 1.79% | Potency [2]: inactive | Potency [3]: inactive

CC(=O)/C=C/C1C(C)CC(O[C@@H]2O[C@H](CO)[C@@H](O)[C@H](O)[C@H]2O)CC1(C)C (stereo not given in full)
activation [1]: -0.893% | Potency [2]: inactive | Potency [3]: inactive

C/C=C/C=C/C=C/C(=O)O[C@@H]1C=C(CO)C(O)(C(=O)O)[C@@]2(C)CCCC(C)(C)[C@H]12 (stereo not given in full)
activation [1]: -9.92% | Potency [2]: inactive | Potency [3]: inactive

Cc1cccc(N(C)C(=S)Oc2ccc3c(c2)CCC3)c1
activation [1]: -3% | Potency [2]: inactive | Potency [3]: inactive

CC[C@H](C)[C@@H]1NC(=O)[C@H](Cc2ccc(OC)cc2)NC(=O)CCCSC[C@@H](C(=O)N2CCC[C@H]2C(=O)N[C@@H](CC(C)C)C(=O)NCC(N)=O)NC(=O)[C@H](CC(N)=O)NC(=O)[C@H](CCC(N)=O)NC1=O (Y(Me)IQNCPLG-NH2; linker N-5 via X4)
activation [1]: -10.3% | Potency [2]: inactive | Potency [3]: inactive

C[C@@H]1CC[C@]2(C(=O)OC3OC(CO)C(O)C(O)C3O)CC[C@]3(C)C(=CCC4[C@@]5(C)CC[C@H](O)[C@](C)(C(=O)O)C5CC[C@]43C)C2[C@]1(C)O (stereo not given in full)
activation [1]: -8.93% | Potency [2]: inactive | Potency [3]: inactive

C=C1C2=CC(O)C(C)C1(C)CC/C(C)=C/CCC1(C)OC1C2=O (stereo not given)
activation [1]: 0.763% | Potency [2]: inactive | Potency [3]: inactive

C=C1C(=O)O[C@@H]2C/C(C)=C\C(=O)/C=C(\C)[C@@H](OC(=O)/C(C)=C\C)[C@H](O)[C@@H]12
Potency [1]: 5.88 µM (active) | Potency [2]: inactive | Potency [3]: inactive

COc1ccc(CN2CCN(C(c3ccc(F)cc3)c3ccc(F)cc3)CC2)c(OC)c1OC
activation [1]: -1.69% and -6.68% | Potency [2]: inactive | Potency [3]: inactive

N#Cc1c[nH]c2c(C(=O)N3CCN(CCc4ccc(F)cc4)CC3)cccc12
activation [1]: -18.8% | Potency [2]: inactive | Potency [3]: inactive

C=C1C(=O)OC2/C=C(\C)CC/C=C(\C=O)C(OC)C(OC(=O)C(C)CC)C12 (stereo not given)
Potency [1]: 16.6 µM (active) | Potency [2]: inactive | Potency [3]: inactive

CC(C)=CC/C=C(/C)[C@H]1CC[C@]2(C)[C@@H]1[C@H](O)CC1[C@@]3(C)CC[C@H](O)C(C)(C)[C@@H]3[C@@H](O[C@@H]3O[C@H](CO)[C@@H](O)[C@H](O)[C@H]3O[C@@H]3O[C@@H](C)[C@H](O)[C@@H](O)[C@H]3O)C[C@]12C (stereo not given in full)
activation [1]: -7.63% | Potency [2]: inactive | Potency [3]: inactive

CCCCCCc1cccc(NC(=O)[C@H](N)CCP(=O)(O)O)c1
activation [1]: 1% | Potency [2]: inactive | Potency [3]: inactive

COC(=O)C1=CO[C@@H](O[C@@H]2O[C@H](CO)[C@@H](O)[C@H](O)[C@H]2O)[C@@H]2[C@@H](C)[C@@H](OC(=O)/C=C/c3ccccc3)[C@@H](O)[C@H]12
activation [1]: -5.34% | Potency [2]: inactive | Potency [3]: inactive

COc1cccc(C)c1C(=O)O[C@@H]1C[C@H](O[C@H]2[C@H](O)C[C@H](O[C@@H]3CCC[C@H]4[C@H]3C=C[C@@H]3CCCC/C=C/[C@H]5C=C(C(=O)O)[C@@H](C)C[C@@]56OC(=O)C(=C6O)OC(=O)[C@@]34C)O[C@@H]2C)O[C@H](C)[C@H]1O
activation [1]: -5.34% | Potency [2]: inactive | Potency [3]: inactive
